# COUP-TFII inh: NR2F2 transcriptional activity inhibitors, primary screen, cell-based, luciferase reporter, HEK293T, luminescence. COUP transcription factor 2 (Homo sapiens), P24468. HEK293T NGFI-A luciferase reporter. inhibition, % at 8.6 µM. AID 686940, 2013. hit rate 0.7% among 370,000;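 active = inhibition above a per-plate cutoff, mean inhibition of test wells between control levels plus 3 SD, cut at about 38% in these data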;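 also: cells cotransfected with COUP-TFII expression vector driving the NGFI-A reporter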
# Target sequence (P24468 whole entry, looked up): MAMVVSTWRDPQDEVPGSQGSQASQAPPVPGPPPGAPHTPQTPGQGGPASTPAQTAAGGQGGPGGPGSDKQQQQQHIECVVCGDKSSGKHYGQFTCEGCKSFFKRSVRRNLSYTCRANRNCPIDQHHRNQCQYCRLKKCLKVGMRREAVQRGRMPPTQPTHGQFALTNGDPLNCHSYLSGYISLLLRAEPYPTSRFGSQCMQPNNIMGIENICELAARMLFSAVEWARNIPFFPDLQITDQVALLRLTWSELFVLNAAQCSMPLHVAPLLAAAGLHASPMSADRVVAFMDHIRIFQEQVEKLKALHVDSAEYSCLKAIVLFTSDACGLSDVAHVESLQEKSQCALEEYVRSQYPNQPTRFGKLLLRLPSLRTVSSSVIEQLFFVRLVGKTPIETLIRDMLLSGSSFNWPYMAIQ
# Jurkat NFkB inh: inhibitors of induced NF-kB luciferase reporter, primary screen, TCR NF-kB activation inhibitor project, cell-based, luminescence, uHTS; inhibition, % at 4 µM; hit rate 0.53% among 330,000; Jurkat, PMA/ionomycin-induced NF-kB luciferase reporter; AID 435003, 2010; in the data active = inhibition above about 50%
# 697 NFkB inh: inhibitors of PMA/ionomycin-induced NF-kB reporter, 697 cells, primary screen, B-cell NF-kB inhibitor project, cell-based, luminescence, uHTS. 697 B-cell NF-kB luciferase reporter, 16 h. inhibition, % at 4 µM. hit rate 0.33% among 330,000. AID 435022, 2010; in the data active = inhibition above about 35%
# GalR3 antag: GalR3 antagonists in HEK293 cells, primary screen, cell-based, fluorescence readout; Galanin receptor type 3 (Homo sapiens), O60755; HEK293 GalR3-CNG cAMP membrane potential fluorescence; galR3 body fused to GalR1 C-terminus; inhibition, % at 3 µM; hit rate 0.44% among 360,000; AID 651719, 2012;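 active = inhibition above the screen-wide average plus 3 SD, cut at about 13% in these data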;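 also: forskolin and galanin both at EC90 stimulate the cells; cAMP rise reported by CNG channel membrane potential dye signal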
# Gli-Sufu antag: Gli-Sufu pathway antagonists, primary screen, luciferase luminescence, Sufu-KO-LIGHT cells, uHTS; Sufu-KO-LIGHT fibroblasts, Gli luciferase reporter luminescence; inhibition, % at 5 µM; hit rate 0.74% among 340,000;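 active = inhibition above about 55%, limit read from the data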
# GalR3 conf: GalR3 antagonist hit confirmation, cell-based, fluorescence, triplicate; shares compounds with GalR3 antag; HEK293 GalR3 CNG cAMP biosensor, membrane potential fluorescence; galR3 fused to GalR1 carboxy tail; challenged with forskolin and galanin at EC90; inhibition, % at 3 µM; hit rate 59% among 1,600;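 active = inhibition above the primary screen's cutoff, the mean inhibition of all screened compounds plus 3 SD, cut at about 13% in these data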
# HEK-CNG parental: nonspecific cAMP agonists in parental HEK-CNG cells, counter-screen for GalR3 antagonist project, cell-based, fluorescence, high throughput. shares compounds with GalR3 antag. HEK293-CNG parental cells, cAMP membrane potential fluorescence; normalised: DMSO wells 0%, forskolin wells 100%. activation, % at 3 µM. hit rate 10% among 1,600. AID 652268, 2013; in the data active = activation above about 1.3%
# Hits are given with their value; – = inactive; · = no result given. Sampled rows, rich in hits. Any-hit rate of the full collection: about 2%.
SMILES,COUP-TFII inh,Jurkat NFkB inh,697 NFkB inh,GalR3 antag,Gli-Sufu antag,GalR3 conf,HEK-CNG parental
O=C(N1CCCC1)n1ncc(-c2ccc(-c3ccccc3)cc2)n1,–,·,·,·,·,·,·
O=C(Oc1ccc(Br)cc1C(=O)/C=C/c1ccccc1F)c1ccco1,–,–,–,24,–,–,–
CCOc1ccccc1NC(=O)COc1ccc2c(c1)OCO2,–,–,–,–,–,·,·
Cc1nn(C)cc1C1C(C#N)=C(N)N(c2cccnc2)C2=C1C(=O)CCC2 (stereo not given),–,–,–,–,–,·,·
COc1cc(C(=O)N/N=C/C2CC=CCC2)cc(OC)c1OC (stereo not given),–,·,·,12.7,–,–,–
CCOC(=O)[C@@H](NC(=O)[C@@H]1CC=C[C@@H]2CCN(Cc3ccc(Cl)cc3)C(=O)[C@@H]21)C(C)C,–,·,·,·,·,·,·
Cc1[nH]nc(NCCO)c1[N+](=O)[O-],–,–,–,·,–,69,–
CN1CC(=O)N(CC(=O)Nc2ccc3c(c2)CCC3)C1=O,–,–,–,24,·,–,–
COc1ccc(CNC(=O)c2cnn3c(C(F)F)cc(C)nc23)cc1OC,–,–,–,15,–,20,–
Nc1nnc(SCC(=O)NCCOc2ccccc2)s1,–,–,–,17.9,–,–,–
COc1cc(/C=C/c2ccc3cccc([N+](=O)[O-])c3n2)ccc1OCC(=O)O,–,–,–,66.7,–,65.9,–
O=C(CN1CCN(Cc2ccccc2)CC1)N/N=C\c1c2ccccc2cc2ccccc12,–,·,·,·,·,·,·
COc1cccc(C(=O)Nc2ccc(C(=O)NCC3COc4ccccc4O3)cc2)c1 (stereo not given),–,·,·,·,·,·,·
CN1N=C(C(=O)NC2CCCc3c2cnn3-c2ccc(F)cc2F)CCC1=O (stereo not given),–,–,–,–,–,·,·
CCn1nnnc1SCC(=O)Nc1ccc(F)cc1,–,–,–,14,–,71,–
C[C@H]1Cn2nnc(-c3ccccc3)c2Cn2c3ccccc3c(=O)n21,–,·,·,·,·,·,·
Cc1cc(C)c2cc(C=O)c(Cl)nc2c1,–,–,–,15.3,–,39.7,2.7
O=C(CSC1=Nc2ccccc2C2CC=NN12)Nc1ccc2c(c1)OCO2 (stereo not given),–,·,·,20,–,–,–
Cc1[nH]c2ccc(C(=O)NCCCN3CCN(C)CC3)cc2c1C,–,–,–,15,–,–,–
COC(CNS(=O)(=O)c1ccc(S(=O)(=O)N2CCCC2)cc1)OC,–,–,–,13,–,–,–
COc1ccccc1Oc1ccc2c(c1)C(=O)N(c1cccc3ncccc13)C2=O,–,·,·,58,–,46,–
O=C(OCc1cc(=O)oc2cc(O)ccc12)c1cc(S(=O)(=O)N2CCOCC2)ccc1F,–,–,–,34,–,55,–
COC(=O)[C@]12C[C@H](CC(=O)NCc3ccccc3)C(=O)N(Cc3ccc(Cl)cc3Cl)C1=C[C@H](C(C)C)O[C@@H]2C1CC1,–,·,·,·,·,·,·
O=C(NCCc1c[nH]c2ccccc12)[C@H](Cc1c[nH]c2ccccc12)NC1(C(=O)NC2CCCCC2)CCCCCCC1,–,·,·,·,·,·,·
Cc1csc(NC(=O)c2ccc(COc3ccc(Cl)c(Cl)c3)o2)n1,–,·,·,·,·,·,·
SMILES,COUP-TFII inh,Jurkat NFkB inh,697 NFkB inh,GalR3 antag,Gli-Sufu antag,GalR3 conf,HEK-CNG parental
COc1ccc(NS(=O)(=O)c2ccc3oc(SC(C)C(N)=O)nc3c2)cc1 (stereo not given),–,–,–,24,–,–,–
COC(=O)[C@@]12CCCCC3=C1N(CCC3)C(=O)[C@H]2CC(=O)NCc1cccs1,–,·,·,·,·,·,·
Cc1cccc(C)c1OCc1cc(C(=O)NCC2CCCCC2)no1,–,–,–,–,–,·,·
Cc1cccc(CCNC(=O)c2ccc3c(c2)ncn3C2CCCCC2)c1,–,·,·,·,·,·,·
CCOC(=O)N(C)[C@H]1C[C@H]2c3[nH]c4cccc(-c5cccc(F)c5)c4c3CCN2C(=O)[C@H]1[C@H](C)O,–,·,·,·,·,·,·
O=C1COc2ccc(C(=O)COC(=O)c3cc(S(=O)(=O)N4CCOCC4)ccc3F)cc2N1,–,–,–,55,–,34,–
COCCNC(=O)/C(C#N)=C/c1c(N2CC(C)OC(C)C2)nc2ccccn2c1=O (stereo not given),–,–,–,25,–,–,–
O=C1[C@H](Cc2ccccc2)NCCCC[C@@H](c2ccc(Cl)cc2)N1Cc1ccccc1,–,·,·,·,–,–,2.3
CC(C)NC(=O)CCn1nnc(-c2cccs2)n1,–,·,·,·,·,·,·
O=C(Nc1ccc(Oc2ccccc2)cc1)C1CCN(c2nnc(-n3cccc3)s2)CC1,–,·,·,·,·,·,·
CC(c1ccc(Cl)cc1)n1c(-c2ccc3ccccc3n2)n[nH]c1=S (stereo not given),–,–,–,13,–,–,–
Cn1c(=O)cc(OCC(=O)NCc2ccccn2)c2ccccc21,–,–,–,–,–,·,·
COc1ccc(-c2ccc([C@H]3[C@H]4C=CC[C@@H](C)[C@@H]4C(=O)N3Cc3ccccc3)c(F)c2)cc1OC,–,–,–,–,–,·,·
COC(=O)C1CCN(Cc2ccc(OCCCN3CCN(c4ccc([N+](=O)[O-])cc4)CC3)cc2)CC1,–,–,–,13,–,114,3.1
Cc1ccc2c(c1)C1C3CCC(C3)C1S(=O)N2 (stereo not given),–,–,–,18,–,–,–
Cc1ccc(N2C(=O)c3ccccc3NC2C(C)Cc2ccc3c(c2)OCO3)cc1 (stereo not given),–,–,–,39,–,48,–
Cc1ccc2nc(NC(=O)CN3CCN(c4ccccn4)CC3)sc2c1,–,–,–,–,–,·,·
O=c1cc(-c2ccccc2)[nH]c2ccc(F)cc12,–,·,·,20.4,–,–,–
CN(Cc1ccccn1)Cc1nc(Cc2ccccc2Cl)no1,–,–,–,–,–,·,·
O=C(NCC(c1ccccc1)c1ccccc1)[C@H](Cc1ccccc1)NC1(C(=O)NC2CCCCC2)CCCCCC1,–,·,·,·,·,·,·
O=C1c2cc([N+](=O)[O-])cc3cc([N+](=O)[O-])cc(c23)C(=O)N1c1ccccn1,–,·,·,·,–,–,–
O=C(/C=C/c1ccc(S(=O)(=O)N2CCOCC2)cc1)Nc1ccc(F)c(F)c1F,–,–,–,–,–,·,·
COC(=O)c1cccc(NC(=O)Nc2ccc(Cl)c(Cl)c2)c1,–,–,–,–,–,·,·
OC[C@@H]1CN(Cc2ccc(F)cc2)C[C@H](n2cnc3c(Nc4ccccc4)ncnc32)O1,–,·,·,–,·,·,·
